Source: PubChem
EBV LMP1 NFkB = EBV LMP1-driven NF-kappaB luciferase reporter inhibitors, primary screen, cell-based, luminescence, single point | LMP1-induced NF-kappaB luciferase reporter cells | inhibition, % at 12.5 µM | 350,000 compounds, 0.69% hits | AID 504558, 2011; in the data active = inhibition above about 41%; inconclusive = no clear call, values can overlap the other calls;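 note: 0% = neutral control wells and 100% = reference inhibitor control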
TWEAK Fn14 block = inhibitors of TWEAK-Fn14 signaling, primary screen, luciferase reporter cells, uHTS | 360,000 compounds, 2% hits | inhibition, % at 10 µM | TWEAK-stimulated Fn14 reporter cells, luciferase luminescence, 8 h; in the data active = inhibition above about 50%
HSF1 activator = HSF-1 activators, primary screen, NIH3T3-HGL cells, MG132 stress, luminescence, single point. NIH3T3-HGL HSF-1 luciferase reporter, 8 h; 100% = twice DMSO control signal. activation, % at 9 µM. AID 504408, 2011. 300,000 compounds, 1.7% hits;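 active = mean replicate activation of at least 50% with a set share of replicates each reaching 50%; inconclusive = only one of those two conditions met; inactive = mean below 50% and too few replicates reaching it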;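 note: 0% = median of the neutral control wells and 100% = twice that signal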
LGR2 antag = inhibitors of bursicon-induced LGR2 CRE-luciferase signal, primary screen, cell-based, HEK293, CRE-luciferase reporter, bursicon stimulation. bursicon-stimulated, 4 h. 380,000 compounds, 0.35% hits. inhibition, % at 9.99 µM. Drosophila bursicon receptor LGR2 (rickets);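 active = drop in luminescence signal, shown as inhibition above about 50% in the replicate tests, limit read from the data, passing the limit was not always enough; inconclusive = probably only some replicates passing the limit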;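 note: agonist challenge used bursicon conditioned medium at about half maximal strength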
HSF1 inhib = HSF1 inhibitors in luciferase reporter cells, primary screen, cell-based, NIH3T3, luminescence. NIH3T3-HGL HSE-luciferase, MG132-induced, luminescence 8 h; stronger effect = lower value. activity change, negative = inhibition, % at 7.5 µM (by protocol). 300,000 compounds, 0.77% hits. AID 2098, 2009;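 active = more than half of replicate wells show activity change below -50%, luminescence cut by over half; inconclusive = some wells, but at most half, below -50%; inactive = no replicate well below -50%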;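 note: luciferase reports HSF-1 transcriptional activity via heat shock element; 0% = median of DMSO wells and -100% = zero luminescence signal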
TROY signal inh = inhibitors of TROY-driven NF-kB signaling, primary screen, Q293 LMP1-TROYcd cells, NF-kB luciferase, uHTS; Q293 LMP1-TROYcd NF-kB luciferase reporter, 4 h; inhibition, % at 10 µM; 360,000 compounds, 0.98% hits;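 active = compounds whose plate-normalised and pattern-corrected inhibition of the luciferase reporter signal at the single screening dose is 50% or more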
Active calls of the source: *; ? = inconclusive; . = not tested or not shown. Only some compounds are listed: those with a hit (about 3.6% of all), similar ones and a draw of the others.

SMILES	EBV LMP1 NFkB	TWEAK Fn14 block	HSF1 activator	LGR2 antag	HSF1 inhib	TROY signal inh
COC(=O)[C@@H]1[C@@H](CO)[C@@H]2Cn3c(ccc(-c4cccnc4)c3=O)[C@H]1N2S(=O)(=O)c1ccccc1F	.	.	.	-4.7	.	.
O=C(O)[C@@H]1[C@@H](CO)[C@@H]2Cn3c(ccc(-c4ccncc4)c3=O)[C@H]1N2C(=O)C1CC1	.	.	.	0.2	.	.
C[C@H]1CCC/C=C/C2C[C@H](O)CC2[C@H](O)/C=C/C(=O)O1 (stereo partly specified)	-31.1	56.7*	-25.4	.	-26.9	-63.0
CNC(=O)Oc1ccc(-c2cn3cc(C)ccc3n2)cc1	64.2*	64.5*	1.7	.	2.2	33.4
c1cc(-c2ccc(C3[C@H]4CNC[C@@H]3N4CC3CC3)cc2)ccn1 (stereo partly specified)	.	.	.	-11.1	.	.
COc1cc(OC)c(OC)cc1C=O	-1.3	13.7	.	6.7	.	5.0
O=C(Cc1ccccn1)N1CCCCN2[C@H](CO)[C@@H](c3ccc(-c4ccc(F)cc4)cc3)[C@H]2C1	.	.	.	2.7	.	.
COC(=O)[C@@H]1[C@@H](CO)[C@@H]2Cn3c(ccc(-c4cccc(OC)c4)c3=O)[C@H]1N2CC1CC1	.	.	.	-5.5	.	.
CCCC#Cc1ccc([C@@H]2[C@H]3CN(C(=O)Cc4ccccn4)CCCCN3[C@H]2CO)cc1	.	.	.	-10.7	.	.
N=Cc1c(O)n(-c2ccc(C34CC5CC(CC(C5)C3)C4)cc2)c(=O)[nH]c1=O	0.0	67.5*	-28.6	8.4	-10.2	53.5*
O=C(O)C[C@@H]1CC[C@H]2NC[C@H](O)COC[C@@H]2O1	.	.	.	3.7	.	.
CN1C[C@H](CNC(=O)OCc2ccccc2)C[C@@H]2c3cccc4c3c(cn4C)C[C@H]21	-14.6	60.3*	31.2	.	27.3	-1.2
COc1ccc(CCn2c(O)c(C=Nc3ccc(F)cc3)c(=O)[nH]c2=O)cc1OC	.	-5.3	0.0	4.5	-7.7	34.9
COc1ccc(CC2C(=O)NC(C)C(=O)N(C)C3C(=O)N(C)C(Cc4ccc(O)c(c4)Oc4ccc(cc4)C3O)C(=O)NC(C)C(=O)NC(C)C(=O)N2C)cc1 (stereo unspecified)	84.6*	101.8*	.	98.9*	.	86.8*
CCCNC(=O)c1c(N)n(Cc2ccco2)c2nc3ccccc3nc12	.	.	49.5	.	49.1	.
C[C@@H]1O[C@@H](O[C@H]2C[C@@H](O)[C@]3(CO)[C@@H]4C(CC[C@]3(O)C2)[C@@]2(O)CC[C@H](C3COC(=O)C3)[C@@]2(C)C[C@H]4O)[C@H](O)[C@H](O)[C@H]1O (stereo partly specified)	53.2*	52.7*	.	73.1*	.	43.7
Cc1ccsc1/C=C1\C(=O)NC(=S)N(C)C1=O	6.2	20.5	-74.7	3.5	-66.8*	2.5
Nc1ccc(CC(N)c2csc(Nc3ncccn3)n2)cc1 (stereo unspecified)	.	-19.0	.	-12.3	.	-6.2
COc1ccc(C#Cc2ccc([C@@H]3[C@H](CO)N4CCCCN(C(=O)Cc5ccncc5)C[C@@H]34)cc2)cc1	.	.	.	-9.4	.	.
Cc1cccc(C)c1-n1nnnc1C(CCc1ccccc1)N1CCC2(CC1)C(=O)NCN2c1ccccc1 (stereo unspecified)	.	30.8	.	19.6	.	66.7*
CC1(C)C[C@H]2C=C(C=O)[C@]3(C=O)C[C@]3(C)[C@H]2C1	-82.9	83.8*	-79.0	.	-75.7*	7.2
CC(C)C[C@H](NC(=O)[C@@H]1CCCN1C(=O)[C@@H](N)Cc1ccc(O)cc1)C(=O)NCC(N)=O	66.4*	5.2	-16.9	3.5	-7.4	-10.2
CC1=Nc2ccccc2/C1=C/c1c(O)[nH]c(=O)[nH]c1=O	-9.3	8.2	-3.1	4.6	-2.7	1.5
CN1C[C@H](CO)C[C@@H]2c3cccc4[nH]cc(c34)C[C@H]21	3.2	-1.3	-14.9	7.5	-3.5	-13.9
Cc1ccccc1-c1ccc([C@H]2[C@H]3CN(C(=O)Cc4ccccn4)CCCCN3[C@H]2CO)cc1	.	.	.	-16.5	.	.
SMILES	EBV LMP1 NFkB	TWEAK Fn14 block	HSF1 activator	LGR2 antag	HSF1 inhib	TROY signal inh
Cc1cccc(S(=O)(=O)N2[C@@H]3Cn4c(ccc(-c5ccncc5)c4=O)[C@H]2[C@@H](C(=O)O)[C@@H]3CO)c1	.	.	.	0.8	.	.
CN1CCC2(CC1)c1ccccc1-c1ccccc12	4.2	17.8	.	.	.	5.3
COc1cccc(C(c2nnnn2C2CCCCC2)N2CCC3(CC2)C(=O)NCN3c2ccccc2)c1OC (stereo unspecified)	.	37.2	.	20.6	.	16.9
COc1cc(OC)c(OC)cc1CN1CCN(C(=O)Cc2ccccc2)CC1	4.1	96.6*	-4.2	4.4	-14.0	5.4
CC=Cc1ccc2n(c1=O)C[C@@H]1[C@@H](CO)[C@H](C(=O)O)[C@H]2N1S(=O)(=O)c1ccccc1C (mixture of isomers)	.	.	.	9.0	.	.
CC(C)c1oc(=O)cc2c1[C@@H](O)[C@H]1OC(=O)[C@@]3(C)C[C@@H](O)[C@@H](O)[C@@]2(C)C13 (stereo partly specified)	17.2	87.6*	-3.3	78.5*	8.9	38.4
CCCCCCOc1ccc(CN2CCN(CCO)CC2)cc1	10.2	43.3	-41.5	34.4	-35.8	56.3*
COc1ccc(-c2cc(-c3ccccc3)[n+](C)c(-c3ccccc3)c2)cc1	9.5	23.3	-1.2	44.1	-1.9	42.7
CC(=O)O[C@H]1[C@H]2O[C@]23[C@@H]2CC[C@]4(O)C[C@@H](O)CC[C@]4(C)C2CC[C@]3(C)[C@H]1c1ccc(=O)oc1 (stereo partly specified)	48.9*	82.6*	.	.	.	55.8*
CCn1c(O)c(C=Nc2ccc(S(N)(=O)=O)cc2)c(=O)n(CC)c1=S	3.6	19.3	21.8	.	10.5	4.4
Cc1ccc2c(c1)N(C(=O)CCC(=O)N1CCC3(CC1)OCCO3)CCO2	-1.5	-7.8	-63.2	-12.6	-50.9*	-0.5
COC(=O)[C@H]1[C@H](CO)[C@H]2Cn3c(ccc(C4=CCCCC4)c3=O)[C@@H]1N2CC1CC1	.	.	.	-0.2	.	.
O=C(c1cccc([N+](=O)[O-])c1)C12CN3CN(CN(C3)C1)C2	-6.8	9.7	5.9	14.8	-1.4	2.7
COCCNC(=O)c1c(N)n(CCC(C)C)c2nc3ccccc3nc12	-38.0	35.0	-3.9	.	1.5	73.4*
O=C(O)[C@H]1[C@H](CO)[C@H]2Cn3c(ccc(-c4ccncc4)c3=O)[C@@H]1N2C(=O)C1CCC1	.	.	.	8.3	.	.
CCOC(=O)[C@]12Cc3cc(OC)ccc3[C@H]1N(C)C(=O)c1cc(OC)ccc12	.	33.5	.	?	.	32.5
CCCCC1C(=O)NC(=S)NC1=O	.	.	-69.7	.	-66.7*	.
